Assay [1] is described as follows: NCI Yeast Anticancer Drug Screen. Data for the rad50 strain (AID 155).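 Note: 0% = growth of vehicle-only cultures of the same strain.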 The following applies: S. cerevisiae rad50 strain growth inhibition, stronger effect = higher value; at 50.0 µM unless noted. In a few lines: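 Cells are treated with compound, grown, and their growth is then scored against vehicle-only cultures of the same repair-deficient yeast strain.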
A short description of assay [2]: NCI Yeast Anticancer Drug Screen. Data for the mec2-1 strain (AID 157). The conditions noted are these: S. cerevisiae mec2-1 strain, stronger effect = higher value; at 50.0 µM unless noted. In a few lines: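 Mutant yeast (mec2-1) grown with compound; growth inhibition relative to vehicle control reported.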
Assay [3] can be described thus: NCI Yeast Anticancer Drug Screen. Data for the sgs1 mgt1 strain (AID 161).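 Note: 0% = growth of cultures given vehicle only.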 The conditions noted are these: S. cerevisiae sgs1 mgt1 strain, stronger effect = higher value; at 50.0 µM unless noted. In a few lines:
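This yeast growth screen uses a strain with defined DNA-repair lesions; compound-treated growth is compared with vehicle-treated growth.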

The nature of assay [4]: NCI Yeast Anticancer Drug Screen. Data for the cln2 rad14 strain (AID 165).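 Note: 0% = growth equal to vehicle treated cultures.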 The following applies: S. cerevisiae cln2 rad14 strain, stronger effect = higher value; at 50.0 µM unless noted. In a few lines:
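Readout is yeast growth inhibition versus vehicle-treated controls, using a strain with cln2 and rad14 alterations exposed to compound.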

Assay [5] can be described thus: NCI Yeast Anticancer Drug Screen. Data for the bub3 strain (AID 167). The conditions noted are these: S. cerevisiae bub3 mutant strain, stronger effect = higher value; at 50.0 µM unless noted. In a few lines:
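Part of a panel of yeast mutants defective in DNA damage repair or cell cycle regulation. Each strain is grown with compound, and inhibition is calculated relative to solvent-treated cultures.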

A short description of assay [6]: NCI Yeast Anticancer Drug Screen. Data for the mlh1 rad18 strain (AID 175). The following applies: S. cerevisiae mlh1 rad18 strain growth inhibition, stronger effect = higher value; at 50.0 µM unless noted. In a few lines:
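Genetically defined yeast (DNA repair-deficient) exposed to compounds; growth inhibition determined relative to vehicle.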

Several values for one entry are separate records, joined by “and”; a condition that tells them apart may be missing. Equal entries are not always repeated. Compounds without any hit were thinned out: in the full panel of roughly 79,000, 15% have a hit. A number with no mark means an inactive call. Activity calls are given as the source filed them. Cut-off read from the data, not from the text of the source: active = growth inhibition above about 70%; inactive = the rest.

As to `COc1ccc2nc3ccccc3c(NCCC[N+](C)(C)[O-])c2c1[N+](=O)[O-]`, the growth inhibition in assay [1] is -6.4%; in assay [2], -16.4%; in assay [3], 3.45%; in assay [4], -34.1%; in assay [5], -13.1%; in assay [6], -7.55%.

Regarding `CC(C)=Nn1cnc2c1NC(C)(C)N=C2C(N)=O`, the growth inhibition in assay [1] is -18.8%; in assay [2], -17.2%; in assay [3], -12.2%; in assay [4], 7.85%; in assay [5], 14.8%; in assay [6] it was -15.6%.

For `CCN1CCC(O)C1` (stereo unspecified), the growth inhibition in assay [1] is 18.6%; in assay [2] it was -0.1%; in assay [3] it was 19.2%; in assay [4] it was 14.2%; in assay [5], 26%; in assay [6], 30.9%.

For `CCOC(=O)c1ccc(N/C(C)=C/C(=O)OC)cc1`, the growth inhibition in assay [1] is 3.45%; in assay [2] it was -8.4%; in assay [3], 11.2%; in assay [4], -20.7%; in assay [5], 1.95%; in assay [6], 3.55%.

Regarding `CCC(=O)OCC(CC(=O)NCCc1ccccc1)=NCCc1ccccc1`, the growth inhibition in assay [1] is 18.6%; in assay [2], -0.6%; in assay [3], 16.6%; in assay [4] it was 9.15%; in assay [5], 2.55%; in assay [6], 14.9%.

`Fc1cccc2c(SCc3ccc(Cl)cc3Cl)cnnc12`: the growth inhibition in assay [1] was -0.9%; in assay [2], -1.25%; in assay [3], 3.25%; in assay [4], -44.5%; in assay [5], 13.8%; in assay [6], 2.85%.

As to `CCOCC(Br)C(OCC)OCC` (stereo unspecified), the growth inhibition was 19.2% in assay [1]; -6.65% in assay [2]; 8.15% in assay [3]; 20.9% in assay [4]; 0.45% in assay [5]; 26.1% in assay [6].

On to `CC(C)CCC(C)C1CCC2C3CCC4CC(=O)CC4(C)C3CCC12C` (stereo unspecified), for which the growth inhibition in assay [1] is -13.5%; in assay [2] it was 7.2%; in assay [3], -20.1%; in assay [4], -10.4%; in assay [5], -11.6%; in assay [6], 2.85%.

Regarding `O=C(O)COc1ccc(NC(=O)COc2ccc(Cl)c(Cl)c2)cc1`, the growth inhibition is 8.8% in assay [1]; -10% in assay [2]; -28.9% in assay [3]; -30.1% in assay [4]; 2.75% in assay [5]; 15.1% in assay [6].

Regarding `Cc1ccc(C(=O)/C=C/C(=O)c2ccc(C)cc2)cc1`, the growth inhibition is 4.55% in assay [1]; 29.9% in assay [2]; 19.2% in assay [3]; 19.9% in assay [4]; 14.9% in assay [5]; 3.8% in assay [6].

`CCSC(=Nc1nc2ccc([N+](=O)[O-])cc2s1)SCC`: the growth inhibition in assay [1] was 43.5%; in assay [2], 31.4%; in assay [3], 33.5%; in assay [4] it was 14.1%; in assay [5], 25.5%; in assay [6], 12.2%.

In the case of `C=C1C(=O)C23[C@H](O)C1CC[C@H]2[C@]12COC3(O)[C@@H](O)[C@@H]1C(C)(C)CC[C@@H]2O`, the growth inhibition is 3.65% in assay [1]; -20.6% in assay [2]; 19.8% in assay [3]; -0.6% in assay [4]; -0.5% in assay [5]; -46.1% in assay [6].

Consider `CCOC(=S)SCC(=O)CSC(=S)OCC`, for which the growth inhibition is 73.8% (active) in assay [1]; 12.1% in assay [2]; 21.7% in assay [3]; 9.7% in assay [4]; 50.2% in assay [5]; 2.15% in assay [6].

As for `N#Cc1ccc(/C=C(/C(=O)c2ccccc2)c2ccccc2)cc1`, the growth inhibition in assay [1] is 7.35%; in assay [2], -31.9%; in assay [3] it was 0.2%; in assay [4], 6.85%; in assay [5], -23.8%; in assay [6], -3.35%.

Consider `CCOC(OCC)c1ccc(OC)c(OC)c1`, for which the growth inhibition in assay [1] was 13.5%; in assay [2] it was -5.3%; in assay [3], 8.95%; in assay [4], -0.1%; in assay [5], 3.45%; in assay [6], 9.6%.

In the case of `O=C(O)c1ccccc1SCCO`, the growth inhibition in assay [1] was -1.95%; in assay [2], 18%; in assay [3] it was 25.3%; in assay [4], 47.8%; in assay [5], -22.4%; in assay [6] it was -3.8%.

Regarding `CCCCCCCCCCCCCCCCS(=O)(=O)N(/N=c1/sc2ccccc2n1C)C(=O)OCC`, the growth inhibition in assay [1] was -29.4%; in assay [2], -32.3%; in assay [3], -13.3%; in assay [4], 21.4%; in assay [5], -12.2%; in assay [6], -27.8%.

With `C[N+](C)(C)CCc1ccc(Cl)cc1`, the growth inhibition in assay [1] is 10.2%; in assay [2], 7.45%; in assay [3], 9.7%; in assay [4], -3.7%; in assay [5], -0.05%; in assay [6], 21.8%.

Turning to `COc1ccc2ncccc2c1[N+](=O)[O-]`, the growth inhibition was -5.55% in assay [1]; -44.3% in assay [2]; -5.8% in assay [3]; -14.5% in assay [4]; -23.4% in assay [5]; -18.6% in assay [6].

`CC(=O)c1cc(Cc2cc(C)cc(C)c2O)c(O)c(Cc2cc(C)cc(C)c2O)c1`: the growth inhibition in assay [1] was 18.9%; in assay [2], 11.6%; in assay [3] it was 28.9%; in assay [4], 33.7%; in assay [5] it was 17.4%; in assay [6], 4.05%.

Consider `NC1CCC(C(=O)O)CC1` (stereo unspecified), for which the growth inhibition in assay [1] is -3% and -3.15%; in assay [2], 0.95% and 15.9%; in assay [3], -3.5% and 4.4%; in assay [4], -52% and 57%; in assay [5], 6.15% and 61.3%; in assay [6] it was -7.65% and 28.4%.

These data come from PubChem BioAssay (NCI).
